Data as given in the supplement of paper PMC11732987, “Enantioselective OTUD7B fragment discovery through chemoproteomics screening and high-throughput optimisation” (Communications Chemistry, 2025).

Tests used:
Assay in all cases: log2 ratio of Biotin-Ahx-Ub-VS probe labelling (fragment/DMSO); higher = less target engagement (more negative = stronger competition), active = hit call of the paper (q ≤ 0.05, log2 ratio ≤ -1)
Conditions in all cases: compound concentration: 200 uM; treatment time: 3 h
USP42 = target: T1, USP42 (UniProt Q9H9J4)
T1 sequence (whole entry): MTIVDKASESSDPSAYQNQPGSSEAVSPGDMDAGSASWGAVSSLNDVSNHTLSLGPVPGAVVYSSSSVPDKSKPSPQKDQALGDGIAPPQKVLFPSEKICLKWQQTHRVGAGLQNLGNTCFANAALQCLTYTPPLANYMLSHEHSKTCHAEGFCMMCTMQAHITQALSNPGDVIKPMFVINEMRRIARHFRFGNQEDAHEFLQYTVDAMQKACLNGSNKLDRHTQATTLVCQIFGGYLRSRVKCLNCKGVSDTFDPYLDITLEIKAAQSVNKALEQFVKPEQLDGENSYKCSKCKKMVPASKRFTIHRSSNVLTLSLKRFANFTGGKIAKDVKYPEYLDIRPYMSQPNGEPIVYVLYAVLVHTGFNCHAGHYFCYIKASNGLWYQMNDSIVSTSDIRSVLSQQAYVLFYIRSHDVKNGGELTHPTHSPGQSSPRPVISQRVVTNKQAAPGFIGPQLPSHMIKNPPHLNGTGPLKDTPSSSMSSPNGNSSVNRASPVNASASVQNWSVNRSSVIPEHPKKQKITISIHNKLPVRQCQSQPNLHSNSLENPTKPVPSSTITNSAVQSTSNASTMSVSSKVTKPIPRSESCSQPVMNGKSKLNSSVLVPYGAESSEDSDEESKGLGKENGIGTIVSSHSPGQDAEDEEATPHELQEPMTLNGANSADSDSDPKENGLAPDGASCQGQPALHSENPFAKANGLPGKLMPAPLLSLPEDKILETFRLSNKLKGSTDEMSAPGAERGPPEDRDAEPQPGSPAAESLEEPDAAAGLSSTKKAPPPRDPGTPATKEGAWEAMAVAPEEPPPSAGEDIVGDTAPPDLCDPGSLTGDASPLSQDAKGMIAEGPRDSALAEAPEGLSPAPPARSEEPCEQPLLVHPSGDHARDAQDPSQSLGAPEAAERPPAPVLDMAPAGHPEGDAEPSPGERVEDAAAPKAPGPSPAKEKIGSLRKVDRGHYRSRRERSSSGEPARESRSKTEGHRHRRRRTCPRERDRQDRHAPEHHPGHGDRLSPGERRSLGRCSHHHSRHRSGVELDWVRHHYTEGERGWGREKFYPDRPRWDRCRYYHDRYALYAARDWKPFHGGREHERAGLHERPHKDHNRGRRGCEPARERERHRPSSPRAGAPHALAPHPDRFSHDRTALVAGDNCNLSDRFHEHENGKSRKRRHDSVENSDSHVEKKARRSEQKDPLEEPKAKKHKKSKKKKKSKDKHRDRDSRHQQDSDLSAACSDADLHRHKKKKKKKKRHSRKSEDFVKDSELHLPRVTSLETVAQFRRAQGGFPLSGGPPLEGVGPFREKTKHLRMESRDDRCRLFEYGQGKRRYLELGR
Outline: (§1)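 Labelling with Biotin-Ahx-Ub-VS (0.5 µM final, 1 h) followed a 3 h triplicate treatment of HEK293T lysate (495 µg per sample, Tris/CHAPS/IGEPAL buffer with protease inhibitors) with fragment at 200 µM or vehicle. Labelled DUBs were NeutrAvidin-enriched, digested with LysC and trypsin, and run by diaPASEF LC-MS/MS. The values, average log2 fragment/vehicle ratios by unpaired t-test, come from global-median-normalised Spectronaut label-free quantities. Proteins with ≥2 unique peptides were used.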

USP46 = USP46 (UniProt P62068)
Outline: as §1

USP47 = target: T2, USP47 (UniProt Q96K76)
T2 sequence (whole entry): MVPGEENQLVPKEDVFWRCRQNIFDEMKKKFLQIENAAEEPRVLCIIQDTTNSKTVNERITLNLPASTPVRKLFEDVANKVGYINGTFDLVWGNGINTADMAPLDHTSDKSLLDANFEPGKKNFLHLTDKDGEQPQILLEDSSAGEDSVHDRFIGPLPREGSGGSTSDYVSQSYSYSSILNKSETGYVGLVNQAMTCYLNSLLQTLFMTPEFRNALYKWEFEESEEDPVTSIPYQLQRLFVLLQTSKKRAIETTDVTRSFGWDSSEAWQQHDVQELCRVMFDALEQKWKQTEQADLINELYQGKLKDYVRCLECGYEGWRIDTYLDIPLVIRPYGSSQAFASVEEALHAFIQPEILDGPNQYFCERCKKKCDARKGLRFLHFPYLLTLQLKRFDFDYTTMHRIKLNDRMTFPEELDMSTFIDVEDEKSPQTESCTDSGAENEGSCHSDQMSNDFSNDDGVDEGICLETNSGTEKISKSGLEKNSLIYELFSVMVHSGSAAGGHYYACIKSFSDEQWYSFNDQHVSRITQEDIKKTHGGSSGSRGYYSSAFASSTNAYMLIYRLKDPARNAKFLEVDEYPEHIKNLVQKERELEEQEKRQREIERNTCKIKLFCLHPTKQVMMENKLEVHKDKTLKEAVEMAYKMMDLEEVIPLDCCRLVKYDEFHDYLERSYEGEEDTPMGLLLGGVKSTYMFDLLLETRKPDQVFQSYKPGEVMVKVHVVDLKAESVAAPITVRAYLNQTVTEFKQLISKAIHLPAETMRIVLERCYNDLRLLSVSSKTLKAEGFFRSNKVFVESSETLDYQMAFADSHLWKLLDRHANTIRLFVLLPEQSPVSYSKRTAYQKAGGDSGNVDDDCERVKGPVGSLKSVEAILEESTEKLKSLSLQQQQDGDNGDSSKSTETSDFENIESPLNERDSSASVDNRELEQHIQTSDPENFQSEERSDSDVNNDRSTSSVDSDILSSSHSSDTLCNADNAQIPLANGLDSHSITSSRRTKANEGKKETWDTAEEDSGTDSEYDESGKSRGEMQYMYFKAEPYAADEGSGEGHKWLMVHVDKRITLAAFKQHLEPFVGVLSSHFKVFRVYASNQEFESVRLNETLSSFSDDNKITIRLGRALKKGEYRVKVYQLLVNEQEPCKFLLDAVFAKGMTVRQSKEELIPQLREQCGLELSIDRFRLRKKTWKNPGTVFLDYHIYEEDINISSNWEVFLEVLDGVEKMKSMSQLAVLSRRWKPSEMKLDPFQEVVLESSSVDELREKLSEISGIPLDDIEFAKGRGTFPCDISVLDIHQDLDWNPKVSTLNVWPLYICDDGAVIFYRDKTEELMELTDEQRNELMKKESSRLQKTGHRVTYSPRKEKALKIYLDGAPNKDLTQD
Outline: as §1

USP48 = target: T3, USP48 (UniProt Q86UV5)
T3 sequence (whole entry): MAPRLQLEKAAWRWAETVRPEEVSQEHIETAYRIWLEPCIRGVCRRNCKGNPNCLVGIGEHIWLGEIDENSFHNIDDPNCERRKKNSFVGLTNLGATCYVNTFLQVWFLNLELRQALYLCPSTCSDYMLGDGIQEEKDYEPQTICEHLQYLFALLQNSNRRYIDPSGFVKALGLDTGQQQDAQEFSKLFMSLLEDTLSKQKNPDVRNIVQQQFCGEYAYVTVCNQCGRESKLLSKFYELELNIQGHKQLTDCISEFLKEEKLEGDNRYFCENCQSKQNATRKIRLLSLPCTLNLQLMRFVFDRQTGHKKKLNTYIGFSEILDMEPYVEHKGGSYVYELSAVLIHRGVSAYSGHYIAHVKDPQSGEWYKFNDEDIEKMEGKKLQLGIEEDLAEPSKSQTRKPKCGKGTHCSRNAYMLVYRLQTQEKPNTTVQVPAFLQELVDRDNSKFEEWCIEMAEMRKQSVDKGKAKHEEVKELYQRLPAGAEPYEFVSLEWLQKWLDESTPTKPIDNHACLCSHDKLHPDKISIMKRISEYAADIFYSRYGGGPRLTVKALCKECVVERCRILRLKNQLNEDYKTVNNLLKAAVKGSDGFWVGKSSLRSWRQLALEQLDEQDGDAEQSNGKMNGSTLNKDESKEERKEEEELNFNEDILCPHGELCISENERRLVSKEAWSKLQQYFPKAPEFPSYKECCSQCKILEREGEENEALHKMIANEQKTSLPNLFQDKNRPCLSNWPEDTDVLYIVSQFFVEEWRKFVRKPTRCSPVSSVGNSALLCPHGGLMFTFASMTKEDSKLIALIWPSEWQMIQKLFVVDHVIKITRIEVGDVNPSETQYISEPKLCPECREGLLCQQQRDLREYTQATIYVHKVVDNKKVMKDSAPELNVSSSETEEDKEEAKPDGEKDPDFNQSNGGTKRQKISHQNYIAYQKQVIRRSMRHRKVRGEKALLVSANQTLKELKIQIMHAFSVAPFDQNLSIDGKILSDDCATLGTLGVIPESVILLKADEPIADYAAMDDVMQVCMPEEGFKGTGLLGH
Outline: as §1

USP5 = target: T4, USP5 (UniProt P45974)
T4 sequence (whole entry): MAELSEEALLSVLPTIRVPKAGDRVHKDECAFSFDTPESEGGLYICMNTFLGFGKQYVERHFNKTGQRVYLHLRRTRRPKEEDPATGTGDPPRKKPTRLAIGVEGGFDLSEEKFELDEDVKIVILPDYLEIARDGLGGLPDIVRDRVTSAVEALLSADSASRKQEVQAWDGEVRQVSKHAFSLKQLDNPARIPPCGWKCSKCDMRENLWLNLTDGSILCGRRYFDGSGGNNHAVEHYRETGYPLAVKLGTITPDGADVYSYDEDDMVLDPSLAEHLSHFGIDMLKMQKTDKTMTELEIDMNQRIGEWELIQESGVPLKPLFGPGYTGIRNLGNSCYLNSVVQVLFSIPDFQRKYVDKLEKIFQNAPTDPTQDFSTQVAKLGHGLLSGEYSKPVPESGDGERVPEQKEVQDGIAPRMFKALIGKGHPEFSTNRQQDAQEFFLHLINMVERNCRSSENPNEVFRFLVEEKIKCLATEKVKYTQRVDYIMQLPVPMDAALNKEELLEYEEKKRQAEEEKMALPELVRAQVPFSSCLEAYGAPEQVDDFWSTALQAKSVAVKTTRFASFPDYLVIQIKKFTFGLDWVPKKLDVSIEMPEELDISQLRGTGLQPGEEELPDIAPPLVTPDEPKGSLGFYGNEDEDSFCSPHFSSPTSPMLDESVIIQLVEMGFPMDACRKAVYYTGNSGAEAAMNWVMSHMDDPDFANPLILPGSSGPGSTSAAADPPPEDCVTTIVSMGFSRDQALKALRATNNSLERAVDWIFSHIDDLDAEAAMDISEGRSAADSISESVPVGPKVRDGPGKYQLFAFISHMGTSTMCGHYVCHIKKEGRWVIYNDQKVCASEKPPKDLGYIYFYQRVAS
Outline: as §1

USP54 = USP54 (UniProt Q70EL1)
Outline: as §1

USP7 = USP7 (UniProt Q93009)
Outline: as §1

USP8 = target: T5, USP8 (UniProt P40818)
T5 sequence (whole entry): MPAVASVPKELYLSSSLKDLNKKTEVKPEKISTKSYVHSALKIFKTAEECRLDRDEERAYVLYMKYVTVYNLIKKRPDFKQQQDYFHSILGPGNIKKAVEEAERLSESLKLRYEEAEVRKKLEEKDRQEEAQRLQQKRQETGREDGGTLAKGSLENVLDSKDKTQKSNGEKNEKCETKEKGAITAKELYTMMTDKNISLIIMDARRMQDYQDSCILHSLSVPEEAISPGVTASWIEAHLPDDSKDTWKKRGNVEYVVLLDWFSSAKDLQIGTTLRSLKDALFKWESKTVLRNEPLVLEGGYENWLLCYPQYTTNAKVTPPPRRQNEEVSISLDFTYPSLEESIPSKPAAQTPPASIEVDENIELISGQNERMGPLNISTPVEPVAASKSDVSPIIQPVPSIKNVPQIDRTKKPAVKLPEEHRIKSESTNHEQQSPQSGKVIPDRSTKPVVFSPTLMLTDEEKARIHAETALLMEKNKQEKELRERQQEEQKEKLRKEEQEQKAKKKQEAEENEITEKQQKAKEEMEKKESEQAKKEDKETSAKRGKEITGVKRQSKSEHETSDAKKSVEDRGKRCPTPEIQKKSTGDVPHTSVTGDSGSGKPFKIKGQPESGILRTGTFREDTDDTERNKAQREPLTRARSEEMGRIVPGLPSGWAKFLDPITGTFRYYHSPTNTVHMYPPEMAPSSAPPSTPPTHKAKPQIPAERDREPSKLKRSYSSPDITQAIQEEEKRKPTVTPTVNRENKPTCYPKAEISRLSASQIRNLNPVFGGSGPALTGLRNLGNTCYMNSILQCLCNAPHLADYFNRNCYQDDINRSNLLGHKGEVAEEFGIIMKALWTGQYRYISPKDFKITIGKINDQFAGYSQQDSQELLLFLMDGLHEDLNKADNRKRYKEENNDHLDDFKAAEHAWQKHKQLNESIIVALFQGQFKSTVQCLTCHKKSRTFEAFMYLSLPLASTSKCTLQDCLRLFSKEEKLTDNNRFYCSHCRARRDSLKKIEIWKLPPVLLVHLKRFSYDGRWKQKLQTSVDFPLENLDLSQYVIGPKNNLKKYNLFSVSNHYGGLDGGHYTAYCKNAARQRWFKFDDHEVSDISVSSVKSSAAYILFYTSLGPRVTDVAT
Outline: as §1

USP9X = USP9X (UniProt Q93008)
Outline: as §1

UniProt O00487 = target: UniProt O00487
Outline: as §1

Measured: log2 ratio of Biotin-Ahx-Ub-VS probe labelling

Chain of USP9X (Q93008 whole entry): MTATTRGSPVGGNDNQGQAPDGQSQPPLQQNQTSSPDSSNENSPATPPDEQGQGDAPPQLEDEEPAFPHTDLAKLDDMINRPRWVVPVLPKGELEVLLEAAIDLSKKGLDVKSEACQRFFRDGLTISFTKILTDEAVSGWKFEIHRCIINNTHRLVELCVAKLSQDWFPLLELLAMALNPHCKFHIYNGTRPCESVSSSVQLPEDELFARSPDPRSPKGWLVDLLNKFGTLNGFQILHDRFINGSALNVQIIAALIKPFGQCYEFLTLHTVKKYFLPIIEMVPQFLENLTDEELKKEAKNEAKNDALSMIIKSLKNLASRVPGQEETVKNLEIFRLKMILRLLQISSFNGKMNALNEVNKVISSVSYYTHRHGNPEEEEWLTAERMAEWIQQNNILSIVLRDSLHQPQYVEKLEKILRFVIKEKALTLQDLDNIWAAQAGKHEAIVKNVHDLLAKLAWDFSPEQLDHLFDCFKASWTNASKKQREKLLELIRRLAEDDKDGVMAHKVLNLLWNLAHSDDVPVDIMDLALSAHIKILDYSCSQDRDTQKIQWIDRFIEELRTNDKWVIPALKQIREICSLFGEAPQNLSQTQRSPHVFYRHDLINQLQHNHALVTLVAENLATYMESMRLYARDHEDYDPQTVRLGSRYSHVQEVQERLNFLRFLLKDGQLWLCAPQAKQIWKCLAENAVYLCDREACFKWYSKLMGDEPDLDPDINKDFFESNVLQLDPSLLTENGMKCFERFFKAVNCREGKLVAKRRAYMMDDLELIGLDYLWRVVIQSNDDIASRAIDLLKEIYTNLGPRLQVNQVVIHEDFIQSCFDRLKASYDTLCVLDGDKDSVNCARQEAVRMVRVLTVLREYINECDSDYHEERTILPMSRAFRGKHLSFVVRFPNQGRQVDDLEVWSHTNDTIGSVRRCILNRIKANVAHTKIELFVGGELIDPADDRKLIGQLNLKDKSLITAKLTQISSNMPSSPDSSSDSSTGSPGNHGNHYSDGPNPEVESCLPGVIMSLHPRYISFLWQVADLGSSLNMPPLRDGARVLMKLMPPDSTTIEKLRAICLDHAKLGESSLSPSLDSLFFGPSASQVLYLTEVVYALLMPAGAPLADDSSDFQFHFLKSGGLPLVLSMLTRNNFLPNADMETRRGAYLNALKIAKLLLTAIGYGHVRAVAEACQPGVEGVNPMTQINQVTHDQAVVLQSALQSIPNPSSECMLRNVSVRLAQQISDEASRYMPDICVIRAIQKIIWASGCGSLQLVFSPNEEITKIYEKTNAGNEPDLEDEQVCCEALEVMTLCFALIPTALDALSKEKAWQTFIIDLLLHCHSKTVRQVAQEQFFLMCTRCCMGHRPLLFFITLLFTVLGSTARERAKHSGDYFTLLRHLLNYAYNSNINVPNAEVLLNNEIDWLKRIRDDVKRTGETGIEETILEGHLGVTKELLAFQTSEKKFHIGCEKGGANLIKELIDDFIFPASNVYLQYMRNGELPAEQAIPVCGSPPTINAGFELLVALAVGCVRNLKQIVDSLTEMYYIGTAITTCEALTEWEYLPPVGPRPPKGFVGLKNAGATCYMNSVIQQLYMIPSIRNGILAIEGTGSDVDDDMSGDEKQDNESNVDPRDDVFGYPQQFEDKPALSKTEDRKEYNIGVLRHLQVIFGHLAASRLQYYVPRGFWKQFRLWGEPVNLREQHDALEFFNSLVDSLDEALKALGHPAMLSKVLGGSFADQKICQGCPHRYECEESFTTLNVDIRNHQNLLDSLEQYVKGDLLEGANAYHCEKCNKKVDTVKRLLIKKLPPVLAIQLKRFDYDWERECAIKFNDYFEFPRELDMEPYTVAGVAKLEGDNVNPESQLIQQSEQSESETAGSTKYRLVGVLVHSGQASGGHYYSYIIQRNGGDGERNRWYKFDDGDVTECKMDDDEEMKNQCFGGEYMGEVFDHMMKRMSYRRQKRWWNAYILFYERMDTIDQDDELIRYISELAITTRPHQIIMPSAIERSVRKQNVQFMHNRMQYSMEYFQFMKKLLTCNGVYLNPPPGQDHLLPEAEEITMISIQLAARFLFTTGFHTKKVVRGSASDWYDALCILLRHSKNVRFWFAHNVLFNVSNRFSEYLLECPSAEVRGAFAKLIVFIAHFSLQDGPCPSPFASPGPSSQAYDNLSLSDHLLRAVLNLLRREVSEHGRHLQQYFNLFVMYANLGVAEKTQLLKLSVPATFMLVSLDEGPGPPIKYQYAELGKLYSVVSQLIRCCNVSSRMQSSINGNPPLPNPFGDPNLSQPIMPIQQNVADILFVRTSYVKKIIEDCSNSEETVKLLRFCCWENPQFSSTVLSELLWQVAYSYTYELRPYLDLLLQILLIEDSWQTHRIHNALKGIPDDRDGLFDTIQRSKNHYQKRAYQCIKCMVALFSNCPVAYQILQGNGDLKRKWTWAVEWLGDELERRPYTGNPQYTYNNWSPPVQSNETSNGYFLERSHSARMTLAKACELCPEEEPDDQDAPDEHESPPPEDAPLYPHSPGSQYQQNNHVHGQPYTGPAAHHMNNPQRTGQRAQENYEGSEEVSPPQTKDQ
Chain of USP46 (P62068 whole entry): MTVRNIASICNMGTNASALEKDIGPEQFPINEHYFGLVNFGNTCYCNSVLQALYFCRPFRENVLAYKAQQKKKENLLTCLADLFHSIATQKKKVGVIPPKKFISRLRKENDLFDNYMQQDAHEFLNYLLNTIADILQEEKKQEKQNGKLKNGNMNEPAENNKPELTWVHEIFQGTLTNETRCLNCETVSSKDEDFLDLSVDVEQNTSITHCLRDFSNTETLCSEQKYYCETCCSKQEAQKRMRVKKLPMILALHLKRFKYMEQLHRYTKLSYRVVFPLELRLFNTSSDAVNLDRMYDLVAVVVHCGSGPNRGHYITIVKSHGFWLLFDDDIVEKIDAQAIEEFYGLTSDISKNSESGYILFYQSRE
Chain of USP54 (Q70EL1 whole entry): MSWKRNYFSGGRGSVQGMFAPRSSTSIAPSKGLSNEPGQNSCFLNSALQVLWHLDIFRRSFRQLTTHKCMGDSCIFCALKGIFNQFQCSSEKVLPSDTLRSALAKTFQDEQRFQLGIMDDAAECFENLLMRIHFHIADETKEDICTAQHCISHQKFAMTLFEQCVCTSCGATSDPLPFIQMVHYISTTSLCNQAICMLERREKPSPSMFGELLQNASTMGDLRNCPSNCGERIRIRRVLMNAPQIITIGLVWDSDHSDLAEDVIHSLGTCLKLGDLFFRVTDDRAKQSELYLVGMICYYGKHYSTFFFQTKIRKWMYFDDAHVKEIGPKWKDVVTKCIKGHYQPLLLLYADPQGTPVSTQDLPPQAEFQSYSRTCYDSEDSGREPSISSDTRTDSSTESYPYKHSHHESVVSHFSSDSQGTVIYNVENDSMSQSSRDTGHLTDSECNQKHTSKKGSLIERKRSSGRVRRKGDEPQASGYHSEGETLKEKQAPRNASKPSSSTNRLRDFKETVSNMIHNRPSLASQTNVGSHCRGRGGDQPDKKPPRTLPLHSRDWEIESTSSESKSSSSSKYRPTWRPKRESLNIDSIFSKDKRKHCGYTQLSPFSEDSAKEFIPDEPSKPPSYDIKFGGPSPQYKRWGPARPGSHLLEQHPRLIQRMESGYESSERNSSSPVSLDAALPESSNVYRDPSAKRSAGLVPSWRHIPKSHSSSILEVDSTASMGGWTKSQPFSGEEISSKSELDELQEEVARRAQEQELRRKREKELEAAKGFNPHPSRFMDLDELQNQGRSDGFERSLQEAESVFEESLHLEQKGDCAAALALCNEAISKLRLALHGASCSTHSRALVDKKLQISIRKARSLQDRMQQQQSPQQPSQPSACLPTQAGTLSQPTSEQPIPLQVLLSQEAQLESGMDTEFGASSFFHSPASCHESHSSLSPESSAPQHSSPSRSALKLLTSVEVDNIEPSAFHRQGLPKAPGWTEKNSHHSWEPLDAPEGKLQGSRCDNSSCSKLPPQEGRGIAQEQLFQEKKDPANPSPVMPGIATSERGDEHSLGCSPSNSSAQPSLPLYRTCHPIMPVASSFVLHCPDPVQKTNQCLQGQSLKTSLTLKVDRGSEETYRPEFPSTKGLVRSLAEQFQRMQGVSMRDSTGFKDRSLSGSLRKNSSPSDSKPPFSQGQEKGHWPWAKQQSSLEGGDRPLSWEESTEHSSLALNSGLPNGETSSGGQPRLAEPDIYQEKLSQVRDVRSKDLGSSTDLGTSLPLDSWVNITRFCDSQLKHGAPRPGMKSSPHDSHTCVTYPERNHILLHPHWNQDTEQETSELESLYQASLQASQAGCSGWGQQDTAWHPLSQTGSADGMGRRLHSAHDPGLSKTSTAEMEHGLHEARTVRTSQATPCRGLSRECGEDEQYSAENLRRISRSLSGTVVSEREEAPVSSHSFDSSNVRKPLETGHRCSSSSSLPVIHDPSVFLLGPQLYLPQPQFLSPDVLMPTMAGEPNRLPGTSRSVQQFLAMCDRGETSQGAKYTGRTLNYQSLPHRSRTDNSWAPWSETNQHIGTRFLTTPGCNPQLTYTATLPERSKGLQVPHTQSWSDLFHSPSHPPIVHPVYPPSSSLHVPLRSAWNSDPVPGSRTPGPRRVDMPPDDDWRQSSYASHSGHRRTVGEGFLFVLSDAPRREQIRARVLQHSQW
Chain of UniProt O00487 (O00487 whole entry): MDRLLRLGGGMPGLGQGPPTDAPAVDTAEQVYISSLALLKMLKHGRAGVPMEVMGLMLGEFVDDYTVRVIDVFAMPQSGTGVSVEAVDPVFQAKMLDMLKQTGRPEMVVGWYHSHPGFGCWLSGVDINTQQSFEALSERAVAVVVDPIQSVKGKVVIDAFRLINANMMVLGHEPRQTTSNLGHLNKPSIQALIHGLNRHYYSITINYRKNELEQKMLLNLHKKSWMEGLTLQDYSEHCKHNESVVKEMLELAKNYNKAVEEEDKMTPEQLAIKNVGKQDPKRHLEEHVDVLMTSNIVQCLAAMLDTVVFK

C[C@@H](NC(=O)CCl)c1cccc(C#N)c1
inactive: USP42 0.213 | USP46 0.013 | USP47 -0.609 | USP48 -0.209 | USP5 0.067 | USP54 0.0518 | USP7 -0.0563 | USP8 -0.19 | USP9X -0.116 | UniProt O00487 0.0457
